In the library only some 5% were active in any assay of this set; here they are far more common.
AI-2 QS modul – modulates the Vibrio harveyi AI-2 quorum sensing system; Vibrio harveyi JMH597 AI-2 luminescence/OD600 ratio, 9 h; hits give low values; strain lacks LuxN and CqsS sensors; 0 = neutral-control median; activity change, % at 7.5 µM; 0.4% of 300,000 active; AID 2094; in the data active means activity change below about -75%, passing the limit was not always enough;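 further: luminescence divided by OD600 gain over 9 h not by final OD600 alone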
PREPL inhibitor – inhibits the human prolyl oligopeptidase-like enzyme | Q4J6C6 | recombinant PREPL, fluorescence polarization activity-based probe | inhibition, % at 5.96 µM | 0.68% of 320,000 active; in the data active means inhibition above about 43%;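 further: 0% = enzyme with DMSO and 100% = wells lacking enzyme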
CHT block – inhibits the human high affinity choline transporter; Q9GZV3; CHT-expressing cells, membrane potential dye, choline response; hits give low values; B-score at 10 µM; 0.86% of 310,000 active;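 active means B-score over 3 SD under the library average, and starting fluorescence ratio not unusually high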;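 further: choline stimulus applied at its EC90 after an EC20 pre-addition; B-score computed on integrated fluorescence ratio after choline addition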
ALR H2O2 inh – inhibitors of human sulfhydryl oxidase ALR; P55789; purified ALR, DTT oxidation, H2O2 HRP-luminol luminescence; inhibition, % (concentration not given with the values); 3.8% of 290,000 active; AID 485317;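 active means mean replicate inhibition above about 79%, with every replicate also reaching it, limit read from the data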
Target sequence (P55789 whole entry, looked up): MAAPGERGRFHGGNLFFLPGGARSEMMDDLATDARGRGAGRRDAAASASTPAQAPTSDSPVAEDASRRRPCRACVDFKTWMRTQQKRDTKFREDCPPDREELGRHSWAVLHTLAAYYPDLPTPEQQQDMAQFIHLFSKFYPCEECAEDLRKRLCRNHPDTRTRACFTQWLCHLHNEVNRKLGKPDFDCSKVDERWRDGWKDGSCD
CHT PAM – allosteric activators of human choline transporter CHT; CHT-expressing cells, membrane potential dye, choline EC20; hits give high values; LV-AA mutant CHT in HEK293 cells; B-score at 10 µM; 0.49% of 310,000 active; Q9GZV3; AID 488977;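 active means initial fluorescence not abnormally high and integrated response B-score, plate-corrected, over 3 SD above library mean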
CHT block conf – human CHT inhibition, confirmatory screen | shares compounds with CHT block | CHT-expressing cells, choline membrane potential dye; LV-to-AA substituted CHT, HEK293 cells | CHT activity remaining % of control (hits give low values), % at 10 µM | 70% of 2,400 active | AID 493221;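 active means choline transporter activity left, mean of duplicates at 10 µM, below buffer-only control mean minus 3 SD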;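 further: depolarization triggered by choline at its EC90 following an EC20 pre-addition; 0% = hemicholinium-3 full block and 100% = buffer-only control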
HEK293 CHT ctr – activity in parental HEK293 cells lacking CHT; shares compounds with CHT block; membrane potential dye, choline response; active = decrease or increase beyond buffer ±3SD; membrane potential ratio readout (active if shifted either direction beyond buffer ±3SD; no single direction) at 10 µM; 4% of 2,400 active;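 further: parental cells lack the transporter so any hit is non-specific; ratio is peak minus trough fluorescence over baseline after EC90 choline challenge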
Starred values were filed as active, the others as inactive; i = inactive; ? = inconclusive; / = no result given.

SMILES	AI-2 QS modul	PREPL inhibitor	CHT block	ALR H2O2 inh	CHT PAM	CHT block conf	HEK293 CHT ctr
Cc1ccc2c(c1)c(CC(=O)Nc1ccc(C)c(F)c1)c(C(=O)O)n2C	9.6	7.2	-5.4*	6.7	i	63.3%*	i
O=[N+]([O-])c1cccc(N(CC(O)CN2CCCC2)S(=O)(=O)c2ccccc2)c1 (stereo unspecified)	22.3	0.2	i	-2.2	i	/	/
CCCC1=NN2C(=N)/C(=C\c3ccc(SCc4ccco4)o3)C(=O)N=C2S1	44.4	21.2	-5.82*	99.0*	i	69.4%*	i
CCCCn1c(N)c(N(CC)C(=O)C2CCC2)c(=O)[nH]c1=O	/	3.1	/	-1.0	/	/	/
O=C(CN1CCOCC1)Nc1ccccc1Sc1ccc(Cl)cc1	23.3	-1.9	i	2.8	i	/	/
CNC(=O)/C(C#N)=C/c1c(N2CCN(c3ccccc3)CC2)nc2c(C)cccn2c1=O	10.9	16.4	i	7.2	i	/	/
COc1ccc(C(=O)NCc2ccon2)cc1OC1CCN(C(C)C)CC1	-1.2	10.7	-7.3*	-0.6	i	34.0%*	i
CCOC(=O)c1[nH]ncc1CN1CCCC(C(=O)c2ccc(C(C)(C)C)cc2)C1 (stereo unspecified)	40.3	7.5	-8.85*	-13.6	i	i	i
CC1CCCCC1NC(=O)c1cccc(S(=O)(=O)N2CCN(C)CC2)c1 (stereo unspecified)	28.5	8.1	-11.6*	-7.7	i	2.1%*	i
O=C(CNC(=O)c1ccc(Cl)cc1Cl)OCC(=O)c1ccc2c(c1)OCCO2	31.2	-10.7	-6.67*	1.2	i	66.1%*	i
CS(=O)(=O)N1CCc2cc(C(=O)N3CCN(c4ccc(F)cc4)CC3)ccc21	34.2	-5.6	i	22.9	i	/	/
COc1ccc(CC(NC(C)=O)C(=O)NC2CCN(C(=O)c3ccc([N+](=O)[O-])cc3)CC2)cc1OC (stereo unspecified)	9.1	4.2	i	-10.8	i	/	/
CCCc1cc(=O)oc2cc(C)cc(OCC(=O)N3CCC(C(=O)O)CC3)c12	19.1	7.6	i	-20.0	i	/	/
O=C(CSc1cccc2cccnc12)Nc1cc(C(=O)O)cc(C(=O)O)c1	21.5	5.1	i	-7.8	i	/	/
Cc1nonc1NC(=O)CSc1ccc(-c2ccccc2)nn1	23.2	-7.0	-7.98*	27.0	i	23.3%*	i
CC1CCN(C(=O)CSCC(=O)Nc2nc(-c3cccs3)cs2)CC1	17.2	11.0	-5.26*	98.5*	i	i	i
O=C(C1CCCN(c2ncnc3c2nc2n3CCCCC2)C1)N1CCN(c2ccc(F)cc2)CC1 (stereo unspecified)	21.2	-14.2	-8.03*	11.9	i	36.8%*	i
CC(C)Sc1sc(C(=O)O)c(-c2ccc(Cl)cc2)c1C#N	-0.9	4.9	-5.65*	57.8	i	61.4%*	i
S=c1[nH]nc(CCc2ccccc2)n1Cc1ccccc1	0.9	-28.1	i	-0.1	i	/	/
CC(=O)Nc1ccc(Nc2nc(-c3sc(C)nc3C)cs2)cc1	-7.7	14.9	i	31.4	i	/	/
CC(C)(C)n1nnnc1C(c1ccc2ncccc2c1)N1CCC(O)CC1 (stereo unspecified)	-6.5	2.7	-5.26*	-8.0	i	i	i
CC(C)(C)NC(=O)CSc1nnc(-c2ccco2)n1Cc1ccco1	12.4	20.0	i	1.9	i	/	/
COc1ccccc1NS(=O)(=O)c1ccc(C)c(C(=O)NCC(c2ccco2)N2CCCCC2)c1 (stereo unspecified)	18.2	-3.2	-16.1*	2.3	i	-4.8%*	i
COc1cccc(NC(=S)N2CCN(c3ccc([N+](=O)[O-])cc3)CC2)c1	8.0	-6.7	i	-23.1	i	/	/
Cc1ccc(-c2nnc(OCC3CCCO3)c3ccccc23)cc1 (stereo unspecified)	4.7	0.8	-5.49*	6.6	i	45.4%*	i
SMILES	AI-2 QS modul	PREPL inhibitor	CHT block	ALR H2O2 inh	CHT PAM	CHT block conf	HEK293 CHT ctr
c1csc(-c2ccn[nH]2)c1	9.8	10.5	i	-0.7	i	/	/
CC1=C(C(=O)Nc2ccccc2)C(c2ccncc2)C(C#N)=C(SCC(=O)Nc2ccccc2)N1 (stereo unspecified)	8.0	-1.3	i	-24.2	i	/	/
O=C(CC(=O)c1c(F)cccc1Cl)c1ccccc1O	52.2	0.2	-5.57*	0.4	i	45.9%*	i
O=C(/C=C/c1ccccc1Cl)N(Cc1ccc(Cl)cc1)C1CCS(=O)(=O)C1 (stereo unspecified)	11.6	-42.1	i	-10.2	i	/	/
CC(C)(C)NC(=O)C(c1ccc(F)cc1)N(Cc1ccco1)C(=O)CCC(=O)Nc1nccs1 (stereo unspecified)	9.7	18.8	i	/	i	/	/
Cc1ccc(N(C)C(=O)CC(C)S(=O)(=O)c2ccc3c(c2)NC(=O)CO3)cc1 (stereo unspecified)	16.8	3.1	-5.73*	-3.6	i	i	i
O=C(CN1C(=O)NC2(CCCC2)C1=O)NNC(=O)c1ccccc1F	/	8.8	/	/	/	/	/
CCN(CC)c1ccc(NC(=O)CCCCC(=O)Nc2ccc(N(CC)CC)cc2)cc1	11.3	23.7	i	?	i	/	/
O=C(CSc1nnc(-c2ccco2)n1Cc1ccco1)NCc1cccs1	19.7	1.5	-5.28*	68.5	i	66.9%*	i
CCOC(=O)c1c(CSc2ccccc2)n(C)c2ccc(O)c(CN3CCN(C)CC3)c12	18.1	3.8	-7.63*	16.5	i	31.4%*	i
O=C(NC1CCCC1)c1ccc(COc2ccccc2Br)o1	0.3	30.0	-5.14*	1.9	i	i	i
COc1ccc(C(=O)c2cc([N+](=O)[O-])ccc2N2CCN(C)CC2)cc1	19.7	-1.1	-6.89*	4.4	i	43.6%*	4.7*
Cc1onc(-c2ccccc2Cl)c1C(=O)Nc1nnc(-c2cccc([N+](=O)[O-])c2)s1	55.7	-2.2	-6.9*	57.2	i	51.4%*	i
Cc1ccc2cc(NC(=O)c3ccccc3C)ccc2n1	16.4	4.1	i	/	i	/	/
COc1cc(CN2CCCC(N3CCc4ccccc4C3)C2)c(Cl)cc1O (stereo unspecified)	4.1	-5.9	i	/	i	/	/
CCn1c(=N)n(CC(=O)c2ccc(Cl)c(Cl)c2)c2ccccc21	6.0	39.0	i	0.3	i	/	/
O=C(NCC(c1cccs1)N1CCOCC1)c1ccc(Cl)nc1 (stereo unspecified)	/	5.7	/	0.1	/	/	/
CCCNC(=O)c1ccc(COc2ccc(C)cc2)o1	20.5	7.0	-5.02*	12.8	i	51.9%*	i

Screening results (PubChem)
